HCV inhibitor: blocks hepatitis C virus; Huh7.5.1 HCVcc-Cre infection, luciferase reporter, 44 h; Potency, µM (doses to about 41.8 µM), for the others: at the highest dose activity change, negative = inhibition, actives largely listed as inhibitors; 340,000 tested, 3.4% active; AID 651820; note: potency is the fitted concentration of half-maximal effect
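After 44 h co-culture of compound, cells and HCVcc-Cre (~0.5 moi), substrate is added for 15 min at room temperature and luciferase measured over 15 sec. Cells were seeded at 1,000/well and pre-cultured 4 h.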
HCMV inh: human cytomegalovirus inhibition | HFF cells, HCMV-luciferase reporter, 72 h; stronger effect = lower value | activity change, negative = inhibition, % at 57.5 µM | 410,000 tested, 4.5% active | AID 1259415; in the data active = activity change below about -60%; inconclusive = no clear call, values can overlap the other calls; inactive = above about -39%
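HFF cells seeded 16 h at 37C, treated with compounds, infected with luciferase-reporter HCMV at MOI 1 PFU/cell; luciferase read at 72 h post infection, normalized to buffer-only and Salinomycin controls.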
VACV Venus inh: inhibitors of vaccinia virus (Venus reporter) | Vaccinia virus Venus reporter expression, fluorescence | Potency, µM (series often up to 36.5 µM), for inactives: top-dose activity change, negative = inhibition, actives largely listed as inhibitors | 330,000 tested, 0.46% active; calls by dose curve; tested in A549 cells; note: potency is the fitted concentration of half-maximal effect; nearly all actives have a fitted effect of over 30% in size
Vaccinia mCherry: vaccinia inhibition (mCherry reporter). Potency, µM (top dose mostly 36.5 µM), for the others: at the top dose activity change, negative = inhibition, actives largely listed as inhibitors. 310,000 tested, 0.63% active. Vaccinia virus mCherry reporter infection, fluorescence; calls by dose curve; tested in A549 cells; note: potency is the fitted concentration of half-maximal effect; nearly all actives have a fitted effect of over 35% in size
Giardia FBPA inh: inhibitors of Giardia lamblia fructose-1,6-bisphosphate aldolase | purified Giardia FBPA | Potency, µM (doses to about 59.6 µM), inactives show top-dose activity, negative = inhibition, actives largely listed as inhibitors | 290,000 tested, 0.71% active | AID 2451; note: potency is the fitted concentration of half-maximal effect; nearly all actives have a fitted effect of over 55% in size
Target sequence (A8B2U2 whole entry, looked up): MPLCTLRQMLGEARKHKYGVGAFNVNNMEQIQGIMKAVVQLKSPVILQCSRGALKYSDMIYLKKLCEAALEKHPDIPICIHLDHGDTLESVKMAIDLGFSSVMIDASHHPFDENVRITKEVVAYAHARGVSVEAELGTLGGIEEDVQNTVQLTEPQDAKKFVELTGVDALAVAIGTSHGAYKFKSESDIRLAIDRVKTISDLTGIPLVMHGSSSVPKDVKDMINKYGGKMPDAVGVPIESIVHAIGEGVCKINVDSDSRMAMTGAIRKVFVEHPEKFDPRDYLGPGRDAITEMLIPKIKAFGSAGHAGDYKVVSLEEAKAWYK
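Giardia FBPA (40 nM reagent) was preincubated 10 min at RT with compound (up to 57.5 uM final), then substrate plus GAPDH/TPI/NAD/arsenate coupling system with diaphorase/resazurin was added; resorufin fluorescence (525/598 nm) was read after 20 min.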
FMDV inh: antivirals against foot and mouth disease virus; FMDV antiviral cell-based qHTS; Potency, µM (top dose mostly 57.9 µM), inactives show at the highest dose activity change, negative = inhibition, usual class: inhibitors; 410,000 tested, 1.2% active; AID 1159524; calls by dose curve; tested in HEK293T cells; note: read-out not given here; potency is the fitted concentration of half-maximal effect; nearly all actives have a fitted effect of over 45% in size
Active calls of the source: *; i = inactive; ? = inconclusive; . = no result shown; + = active, no number; [ ] = dose if it differs, or a comment. Compounds with a hit are over-represented: about 7.5% of the library has one in this group of screens. Unless noted, calls come from the whole dose curve; as a rule, active = well fitted curve in the direction sought with a large enough effect; inconclusive = small, poorly fitted or top-dose-only effect, or another doubt; inactive = no such curve, though single readings can be large; an effect the other way counts as inactive or inconclusive. % is set by controls: 0 for no effect and ±100 for the full control effect.

SMILES	HCV inhibitor	HCMV inh	VACV Venus inh	Vaccinia mCherry	Giardia FBPA inh	FMDV inh
CCOC(=O)CC1CCCCN1C(=O)c1cc(COc2cccc3cnccc23)on1 (stereo not given)	2.24µM*	-87.0*	.	.	-12.7%	2.82µM*
CN(C)CCNc1ccc2nnn3c4ccc(O)cc4c(=O)c1c23	10µM*	-87.6*	?	?	.	-12.0%
CCOc1ccc(-c2nc(CSCC(=O)NCCc3ccc(OCC)c(OCC)c3)c(C)o2)cc1	.	-30.4	?	?	.	0.0%
CCOC(=O)C1=NN(c2ccccc2)C(=O)/C1=C\c1ccc(N(C)C)cc1	10.7%	-10.7	?	-22.9%	8.4%	17.8µM*
Cc1ccc(S(=O)(=O)N2CCN(C(C)CC(=O)O)CC2)cc1 (stereo not given)	7.8%	8.7	.	.	?	0.7%
Cc1ccc(S(=O)(=O)c2nc(S(C)(=O)=O)sc2N2CCCCC2C)cc1 (stereo not given)	5.3%	-75.2*	-11.6%[7.34 µM]	-16.2%[7.34 µM]	.	-9.7%
O=S(=O)(CCc1nc2ccccc2o1)c1ccc2ccccc2c1	0.6%	1.7	-24.5%	.	-6.1%	-11.0%
c1ccc(-c2n[nH]c3c2CCC3)cc1	12.6µM*	-15.6	-28.6%	.	5.0%	0.0%
O=C(NCCc1ccccc1)c1cc(S(=O)(=O)N2CCCC2)ccc1F	-26.9%	+	.	.	-3.1%	22.5%
CC(C)Cc1ccc(C2=CSC3=NCCN23)cc1	11.2µM*	21.6	-7.8%[7.34 µM]	-16.1%[7.34 µM]	.	-16.4%
COc1ccc(Sc2nc(-c3ccccn3)ncc2OC)cc1	?	?	?	?	-26.3%	-21.1%
CCOc1ccccc1CNC(=O)c1ccc(CS(=O)Cc2cccc(Cl)c2)o1 (stereo not given)	.	9.3	-8.4%	-15.6%	.	4.3%
Cc1noc(C)c1NC(=O)N(C)C[C@@H]1Oc2ccc(NC(=O)CCC(F)(F)F)cc2CC(=O)N([C@@H](C)CO)C[C@@H]1C	-0.6%	-23.2	6.1%	-9.4%	.	-21.0%
COC(=O)c1c(NC(NC(C)=O)C(Cl)(Cl)Cl)sc2c1CCCC2 (stereo not given)	11.2µM*	-5.6	-28.0%	-4.3%	-15.8%	35.5µM*
COc1ccc(CCNC(=O)c2ccc3c(Cl)c4c(nc3c2)CCCC4)cc1OC	.	?	-20.8%	-23.7%	.	?
COc1ccc(OCCOC(=O)Nc2ccccc2)cc1	-17.0%	7.1	?	-10.9%	-1.4%	-8.7%
CC(=NNC(=O)c1ccc(NS(=O)(=O)c2cccs2)cc1)c1ccc(OCC(N)=O)cc1	6.7%	19.0	.	.	.	-7.2%
Cc1ccc(N(CC(=O)NCCc2ccc(Cl)cc2)S(=O)(=O)N(C)C)cc1	.	10.6	-11.7%	-14.7%	.	0.0%
CC1(c2nnc(-c3ccccc3)o2)CC(c2ccc([N+](=O)[O-])cc2)=NO1 (stereo not given)	?	-68.2*	-21.0%	-9.0%	.	-10.5%
O=C1/C(=C/c2ccccc2Cl)SC(=S)N1CCC(=O)N1CCCCC1CCO (stereo not given)	17.7%	-80.9*	.	.	-3.3%	-11.6%
COc1cc2c(C#N)c(N3CCCC3)nc(N)c2c(N)n1	?	-19.4	?	?	1.26µM*	-7.0%
COc1ccc(/C=C/C(=O)Nc2ccc(OC)nc2)cc1	-26.6%	2.2	-16.8%	?	-5.6%	1.9%
Cc1sc(NC(=O)/C=C/c2ccc3c(c2)OCO3)nc1-c1ccccc1	?	?	-20.9%	-24.5%	1.5%	6.31µM*
CCOC(=O)C1=C(C)N=c2s/c(=C\c3cccc(OCC(=O)O)c3)c(=O)n2C1c1ccccc1OC (stereo not given)	15.3%	-6.7	.	.	9.2%	?
CCC(C)n1c(C)nc2c(c1=O)c1nc3ccccc3nc1n2CCC1=CCCCC1 (stereo not given)	17.4%	-88.4*	.	.	.	7.4%
SMILES	HCV inhibitor	HCMV inh	VACV Venus inh	Vaccinia mCherry	Giardia FBPA inh	FMDV inh
COc1ccccc1NC(=O)N1CCC(c2nc3cc(C)c(C)cc3[nH]2)CC1	?	-64.0*	?	-26.1%	-0.5%	15.0%
COc1cc(C=NO)nc(-c2ccccn2)c1	?	-100.2*	?	?	.	-8.0%
COc1ccccc1CNc1nc(-c2ccco2)nn1C(=O)c1cc(OC)c(OC)c(OC)c1	.	15.0	2.9%	-0.8%	.	10.5%
O=C(NCc1nnc2n1CCN(Cc1cc3c(cc1Cl)OCO3)CC2)c1cccc(F)c1	.	.	-24.1%	-5.9%	.	-10.5%
Cc1ccc(S(=O)(=O)n2cccc2/C=C/[N+](=O)[O-])cc1	.	-97.7*	?	?	.	15.8µM*
CCOc1ccc(-c2nc(CSCC(=O)NC3CCCc4ccccc43)c(C)o2)cc1 (stereo not given)	17.8µM*	-23.7	.	.	-1.4%	0.0%
CCCn1c(CN2CCN(C(=O)OCC)CC2)nc2cc(NC(C)=O)ccc21	7.1%	?	.	.	-19.4%	-4.8%
COc1ccccc1Nc1ccncc1[N+](=O)[O-]	5.8%	-64.4*	.	.	-7.3%	3.8%
C[C@H](CO)N1C[C@H](C)[C@@H](CN(C)Cc2ccncc2)Oc2c(NS(=O)(=O)c3cn(C)cn3)cccc2C1=O	5.3%	-31.5	-5.5%	i	.	11.4%
CCOC(=O)c1cc(-c2ccc(OC)cc2)nn1-c1ccc(C(=O)O)cc1	4.0%	3.1	-2.3%	i	7.0%	-3.0%
CCN(CC)S(=O)(=O)c1ccc(/C=C/C(=O)Nc2ccc(F)c(F)c2F)cc1	1.41µM*	-64.1*	-13.7%	-20.2%	-2.2%	?
NC(=O)c1ccc(=O)n(C2OC(CO)C(O)C2O)c1 (stereo not given)	30.7%	72.8	-3.9%	-15.1%	.	-3.0%
CCCC[C@@H](CN[C@H](C)CNC)NCC1CCC(C(C)(C)C)CC1 (stereo not given in full)	?	-86.7*	?	?	?	-15.0%
COc1cc(SC)ccc1C(=O)Nc1nc2ccccc2[nH]1	-14.8%	-98.2*	-15.2%	-21.9%	-18.0%	0.0355µM*
Cc1cccc(N2C(=O)C(Oc3ccc(Cl)cc3Cl)C2C(=O)O)c1C (stereo not given)	32.3%	-9.9	-5.6%	-13.1%	16.6%	?
Cc1c(S(=O)(=O)Nc2ccc3c(c2)OCCO3)c(=O)n(C)c(=O)n1C	15.2%	9.3	0.0%	i	-2.4%	0.0%
Cc1ccc(CN(C)C[C@H]2OCc3cnnn3CCCC(=O)N([C@H](C)CO)C[C@@H]2C)cc1	.	17.0	.	.	.	.
O=C(CNC(=S)N(Cc1ccccc1)Cc1ccccc1F)NCc1ccccc1	-10.0%	?	-19.2%	-8.0%	-6.5%	32.8%
CCOC(=O)C1=CNS(=O)(=O)NC1c1ccc2ccccc2c1 (stereo not given)	6.31µM*	2.3	-4.9%	i	.	-2.8%
CCc1ccccc1NC(=O)c1cc2nc(-c3ccc(Br)cc3)cc(C(F)(F)F)n2n1	.	12.4	-12.3%	-3.4%	.	-6.4%
COc1ccc2sc(-c3ccc(SC)cc3)c(-c3ccc(O)cc3)c2c1	12.6µM*	-6.7	11.2µM*	?	.	-24.7%
Cc1ccc(Sc2c([N+](=O)[O-])c(=O)n(C)c3ccccc23)cc1	?	-20.2	.	.	-5.1%	22.4µM*
c1ccc(N2[C@@H]3c4ccccc4C[C@H]2c2ccccc23)cc1	.	-35.6	-1.3%	?	.	-20.8%
COc1cc(C(C)=O)ccc1OCC(=O)N1CCCC1c1ccc2c(c1)OCCCO2 (stereo not given)	.	5.2	-12.7%	i	.	-12.1%
